Results reported in publication PMC4336329 (PLoS ONE, 2015).
The campaign covered roughly 310,000 compounds. About 14,000 (4.5%) showed an effect of 50% or more. Effects have a minus sign here. This excerpt belongs to a sample that is enriched for strong results.

Biological target: human ether-à-go-go-related gene (hERG) potassium channel (human, UniProt Q12809)
Test: primary screen, population patch clamp on CHO cells stably expressing hERG; higher = less effect of the substance
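Further: peak tail current of the secondary pulse compared with the same well before compound.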

Chain of human ether-à-go-go-related gene (hERG) potassium channel (Q12809 whole entry, looked up): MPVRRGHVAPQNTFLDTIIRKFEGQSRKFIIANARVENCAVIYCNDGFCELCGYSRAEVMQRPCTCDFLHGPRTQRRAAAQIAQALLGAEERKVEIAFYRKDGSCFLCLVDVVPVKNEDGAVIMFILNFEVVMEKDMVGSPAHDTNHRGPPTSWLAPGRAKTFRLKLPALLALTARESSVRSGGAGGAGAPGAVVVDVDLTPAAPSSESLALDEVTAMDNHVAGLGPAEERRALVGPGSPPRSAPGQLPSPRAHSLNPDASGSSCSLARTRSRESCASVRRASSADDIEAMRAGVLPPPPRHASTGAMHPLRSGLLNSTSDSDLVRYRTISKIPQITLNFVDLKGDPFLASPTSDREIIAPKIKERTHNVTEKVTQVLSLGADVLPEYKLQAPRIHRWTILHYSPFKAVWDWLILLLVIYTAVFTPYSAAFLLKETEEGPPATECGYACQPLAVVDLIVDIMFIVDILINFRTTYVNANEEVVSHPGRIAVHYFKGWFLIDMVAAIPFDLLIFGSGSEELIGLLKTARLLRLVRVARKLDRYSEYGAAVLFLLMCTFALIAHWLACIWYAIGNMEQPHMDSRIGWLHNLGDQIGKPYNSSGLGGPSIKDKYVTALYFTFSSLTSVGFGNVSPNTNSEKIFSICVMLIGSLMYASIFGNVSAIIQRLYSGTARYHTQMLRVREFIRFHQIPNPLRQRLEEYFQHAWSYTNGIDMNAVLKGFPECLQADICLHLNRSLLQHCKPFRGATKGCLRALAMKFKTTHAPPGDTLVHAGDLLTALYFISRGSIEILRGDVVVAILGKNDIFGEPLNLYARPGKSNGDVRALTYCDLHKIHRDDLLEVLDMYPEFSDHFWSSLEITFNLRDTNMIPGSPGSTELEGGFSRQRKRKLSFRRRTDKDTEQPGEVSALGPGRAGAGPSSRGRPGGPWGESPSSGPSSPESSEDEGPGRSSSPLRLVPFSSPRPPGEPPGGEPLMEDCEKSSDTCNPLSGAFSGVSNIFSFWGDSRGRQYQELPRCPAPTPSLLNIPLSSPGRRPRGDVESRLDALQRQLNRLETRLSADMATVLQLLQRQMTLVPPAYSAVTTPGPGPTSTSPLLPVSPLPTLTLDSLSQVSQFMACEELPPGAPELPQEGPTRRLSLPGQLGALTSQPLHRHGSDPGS

SMILES | hERG current change (%, negative = inhibition) at 10uM
CCOCCCNS(=O)(=O)c1ccc(NC(=O)N2c3ccccc3Sc3ccccc32)cc1 | 3.13%
Cn1c(=O)cc(SCC(=O)NCCN2CCN(c3ccccc3F)CC2)c2cc(Cl)ccc21 | -54.1%
Cn1c(CCN2CCCCC2)nc2cc(NC(=O)Nc3ccccc3)ccc21 | -28%
COc1ccc(F)cc1CN1CCN(CC(=O)Nc2ccccc2C(=O)NC2CC2)CC1 | -87.6%
O=C(NCC(O)c1ccccc1)c1ccc(Cl)c(S(=O)(=O)N2CCCC2)c1 (centres unmarked) | -0.367%
Cc1cccc(NC(=O)c2cc(C)nc3ccccc23)c1 | 14.7%
CS(=O)(=O)Nc1cccc(C(=O)OCCCOc2ccc(F)cc2)c1 | -54.5%
COc1cccc(CNC(=O)C2CCCN(c3ncnc4c3nc3n4CCCCC3)C2)c1 (centres unmarked) | -55.6%
[N-]=[N+]=NC[C@H](Cc1ccccc1)N1CC[C@@H](NC(=O)OCc2ccccc2)CCC1=O | -52.5%
Cc1cccc(NC(=O)COc2coc(CN3CCN(c4ccccc4)CC3)cc2=O)c1C | -28.6%
Cc1ccc(NC(=O)CSc2nc(=O)n(CCCN3CCOCC3)c3c2CCCC3)cc1 | -45.5%
c1ccc2c(c1)c1cccc3ccc4cccc2c4c31 | 16.4%
CC(C)(C)c1cc(=O)[nH]c(SCc2ccccc2)n1 | 17.3%
CC(=O)Nc1ccc(N(C(=O)Cc2cccs2)C(C(=O)NC2CCCC2)c2ccncc2)cc1 (centres unmarked) | 9.17%
Cc1cc(C)c(OCCN(C)C)c(Cl)c1.O=C(O)C(=O)O | -21.1%
O=C(CN1N=C(c2ccccc2)CCC1=O)NCCCN1CCc2ccccc2C1 | -49.6%
COC(=O)CN(c1ccccc1)S(=O)(=O)c1ccccc1 | 4.04%
Cc1ccc2cc(C(c3nnnn3C3CCCC3)N(Cc3ccccc3)Cc3ccco3)c(=O)[nH]c2c1 (centres unmarked) | 10.7%
Cn1cc(CN2CCC(n3nccc3NC(=O)C3CCCC3)CC2)cn1 | 12.6%
Cc1c(O)ccc2c(CN3CCN(Cc4ccccc4)CC3)cc(=O)oc12 | -61.9%
COc1ccc(N2CC(C(=O)Nc3nc4ccc(OC)cc4s3)CC2=O)cc1 (centres unmarked) | -58.8%
O=C(CNC(=O)c1ccccc1F)OCc1csc(-c2ccccc2)n1 | 14.6%

SMILES | hERG current change (%, negative = inhibition) at 10uM
O=C(c1coc(=O)c2ccccc12)N1CCN(Cc2ccccc2)CC1 | -51.2%
COc1ccc(-c2noc(CCC(=O)NCC3CCN(Cc4cccc(C)c4)CC3)n2)cc1 | -60.3%
CCN1CCCC1CNC(=O)Cn1ncc2c(=O)oc3ccc(C)cc3c21 (centres unmarked) | -2.33%
Cc1ccc(NC(=O)CSCC(=O)NC2(C)CCS(=O)(=O)C2)cc1 (centres unmarked) | 5.44%
O=C(CSc1nc2ccccc2c(=O)n1Cc1ccco1)NCc1ccccc1 | -29.3%
COc1ccc(NC(=O)CN2CCN(c3ccc(F)cc3)CC2)cc1Cl | -5.96%
NC(=S)N1OC[C@@H]2COc3ccc4ccccc4c3[C@@H]21 | 4.27%
CCCCn1c(C)c(C(=O)O)c2cc(OC)ccc21 | 1.59%
COc1ccc(S(=O)(=O)NC2CCCC2)cc1C(N)=O | 4.15%
Cc1ccc(CNC(=O)CSc2nc3ccccc3c(=O)n2CCCO)cc1 | -73%
O=C(OCc1cccc([N+](=O)[O-])c1)c1cc2ccccc2oc1=O | 20.7%
C[NH+](C)CCCN1c2ccccc2Sc2ccc(Cl)cc21.[Cl-] | -65.3%
CN(C)C(=O)c1cn(-c2ccccc2)nc1-c1cc2ccccc2o1 | -10.3%
CCN(CC)S(=O)(=O)c1ccc(O)c(C(=O)OCC(=O)N2CCCC2)c1 | 11.4%
CCN(CC)S(=O)(=O)c1ccc(N2CCOCC2)c(NC(=O)c2ccc(F)cc2)c1 | -72.3%
Cc1ccc(CNC(=O)c2nc3nc(C)cc(C)n3n2)cc1 | 14.4%
OCCC1CN(Cc2nc3ccccc3s2)CCN1C1CCCC1 (centres unmarked) | -48.9%
COC(=O)c1ccc(NC(=O)c2ccc3c(c2)C(=O)N(Cc2cccnc2)C3=O)cc1 | -23.2%
O=[N+]([O-])c1ccc(S(=O)(=O)N2CCN(c3ccnc4cc(Cl)ccc34)CC2)cc1 | -73.5%
COc1cc(C)nc(N2CCCC(C(=O)NC3CCC(C)CC3)C2)n1 (centres unmarked) | -0.336%
CCC(C(=O)NCc1ccco1)n1nc(C)c2c(C)n(-c3ccc(C)cc3)nc2c1=O (centres unmarked) | -58.9%
O=C(CN1CCN(S(=O)(=O)c2ccc(F)cc2)CC1)NCC1(N2CCOCC2)CCCCC1 | -18.6%

SMILES | hERG current change (%, negative = inhibition) at 10uM
CCN(CC)S(=O)(=O)c1ccc(N2CCN(CCOc3ccc(OC)cc3)CC2)nc1 | -46.8%
O=C(c1cn(-c2ccccc2)nc1-c1ccc(Cl)s1)N1CCOCC1 | -20.9%
NC(=O)CSc1nccn1Cc1ccc(Cl)cc1 | 19.1%
Br.CCn1c2c(c(=N)c3ccccc31)CCC2 | 5.12%
CC(=O)c1ccc(-n2nncc2C)cc1 | 19.8%
CCOC(=O)C1(CCOc2ccccc2)CCN(Cc2ccc(CO)o2)CC1 | -73.8%
Cc1ccc(-c2nnc(SCC(=O)Nc3nc4c(s3)CCCC4)n2C)cc1 | 6.99%
CSCC(C)N1CCC(n2nccc2NC(=O)c2ccc3c(c2)OCO3)CC1 (centres unmarked) | -2.95%
CCc1cccc(OCC2Cn3c(nc4c3c(=O)n(C)c(=O)n4C)O2)c1 (centres unmarked) | 3.18%
CCCCc1ncc(CN2CCC(n3nccc3NC(=O)c3ccccc3Cl)CC2)[nH]1 | -40.3%
O=C(COc1ccc(Cl)cc1Br)N1CCN(S(=O)(=O)c2ccccc2)CC1 | -9.19%
Cc1cc(C)c2nc(NNC(=O)c3cc(-c4cccs4)nc4ccccc34)sc2c1 | 18.3%
CC(C)c1ccc(CCNC(=O)CCNC(=O)c2ccc(Br)cc2)cc1 | 5.74%
CN(CC(=O)Nc1ccc(C(N)=O)cc1)CC(=O)Nc1ccccc1Br | 11%
O=C(C[n+]1ccc2ccccc2c1)c1ccccc1.[Br-] | -22.5%
CCCOc1cccc(C2C(C(=O)c3cc4ccccc4o3)=C(O)C(=O)N2c2cc(C)on2)c1 (centres unmarked) | -7.72%
O=C(CSc1nc2[nH]ncc2c(=O)[nH]1)Nc1cccc([N+](=O)[O-])c1 | -19.2%
CCCn1c(=S)[nH]c2cc(C(=O)NCC3CCCO3)ccc2c1=O (centres unmarked) | 3.73%
CCCc1nnc(SCC(=O)N2CCOCC2)n1CC1CCCO1 (centres unmarked) | 23.6%
NNC(=O)c1cncn1-c1ccc(F)cc1 | 23.7%
O=C(C1CCN(S(=O)(=O)c2cccc3cccnc23)CC1)N1CCN(C2CCCCC2)CC1 | -0.647%
C[C@]12C=CC(=O)C=C1CC[C@@H]1[C@@H]2[C@@H](O)C[C@@]2(C)[C@H]1CC[C@]2(O)C(=O)COC(=O)CCC(=O)NCCc1ccc(O)cc1 | 12.8%

SMILES | hERG current change (%, negative = inhibition) at 10uM
C=CCn1c(Cc2cccs2)nnc1SCC(=O)NCc1ccco1 | -1.47%
CCOC(=O)C1(Cc2ccccc2)CCN(Cc2cn[nH]c2-c2ccccc2)CC1 | -28.8%
c1c(CC2CCCC2)nnn1C[C@H]1CC[C@@H]([C@@H]2CC[C@H](Cn3cc(CC4CCCC4)nn3)O2)O1 | -57.6%
CN(Cc1nc(-c2cccnc2)no1)S(=O)(=O)c1ccc(Br)cc1 | -46%
COc1ccc(C(=O)CN(C(=O)c2ccc(Cl)cc2)N2C(=O)C3CCCCC3C2=O)cc1 (centres unmarked) | -6.63%
O=C(c1ccccc1)c1ccc(C(=O)N2CCN(c3ccc(F)cc3)CC2)o1 | -78.4%
Cc1ccnc2nc(C(=O)OCC(=O)NC3CCCC(C)C3C)nn12 (centres unmarked) | -10.4%
CC(=O)c1cccc(NS(=O)(=O)c2cc(OCC(N)=O)c(C)cc2Cl)c1 | 6.92%
C=C1CCN([C@@H](C)C(=O)NCc2ccc(OC)cc2)S(=O)(=O)c2ccccc21 | -6.66%
CSc1ccccc1C(=O)N1CCC2(CC1)CC(=O)c1ccccc1O2 | -61%
O=C(O)/C=C/c1cnc2ccccc2c1 | 19.1%
CCC(C)NCCOCCSc1ccc(Cl)cc1.O=C(O)C(=O)O (centres unmarked) | -46.9%
Cc1ccc(S(=O)(=O)NC(=NC2CCCCC2)c2ccccc2)cc1 | -55.2%
Cc1ccc(N2C(=O)C3C4C=CC(CC4)C3C2=O)cc1Br (centres unmarked) | 15.4%
CCCC(c1nnnn1CCc1ccccc1)N1CCN(C(=O)c2ccco2)CC1 (centres unmarked) | -49.3%
Cl.O=C(c1ccccc1)C(CCC(CN1CCOCC1)C(=O)c1ccccc1)CN1CCOCC1 (centres unmarked) | -7.92%
c1ccc(-c2ccc(SCc3cccnc3)nn2)nc1 | 8.9%
CC(=O)N1CCc2cc(S(=O)(=O)NC(CC(C)C)C(=O)N3CCCC3)ccc21 (centres unmarked) | -20.2%
CC1=NN(C(=O)c2ccc(Cn3nc(C)c([N+](=O)[O-])c3C)cc2)C(O)(C(F)(F)F)C1 (centres unmarked) | -28.8%
CC(C)=CCN1CCC(n2nccc2NC(=O)c2ccccc2Cl)CC1 | -57.9%
